Compound activity deposited in PubChem by National Center for Advancing Translational Sciences (NCATS).
Sampled rows, rich in hits. Any-hit rate of the full collection: about 0.49%.
Apoferritin bind = qHTS Assay for Identification of Novel General Anesthetics | 350,000 compounds, 0.074% hits | Potency, µM (doses to about 77.5 µM), for the others: at the top dose activity change, negative = displacement, actives largely listed as inhibitors | apoferritin/1-aminoanthracene competitive binding, fluorescence | AID 485281, 2010; also: potency is read from the fitted curve at half-maximal effect; % is scaled to controls: 0 for no effect and ±100 for the full control effect; nearly all actives have a fitted effect of over 20% in size
Target sequence (P02791 2-175 limits assumed): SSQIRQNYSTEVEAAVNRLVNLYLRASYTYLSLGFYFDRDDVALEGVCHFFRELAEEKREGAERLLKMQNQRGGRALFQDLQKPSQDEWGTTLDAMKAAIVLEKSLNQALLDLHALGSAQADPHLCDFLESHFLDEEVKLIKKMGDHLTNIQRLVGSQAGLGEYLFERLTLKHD
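Concentration-response curves derived by four-parameter Hill fitting of normalized fluorescence, where compounds displaced 1-AMA from 10 uM horse apoferritin following a brief 10 min room-temperature incubation; propofol titration acted as positive control.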
Epigenetic derep = Quantitative High-Throughput Screen for Regulators of Epigenetic Control. murine LDR cells, GFP reporter derepression, 30 h. Potency, µM (highest dose often 53.9 µM), inactives show at the top dose GFP activation, usual class: activators. 280,000 compounds, 0.2% hits. AID 1865, 2009; also: potency is read from the fitted curve at half-maximal effect; % of control where 0% means no effect; nearly all actives have a fitted effect of over 60% in size
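Murine LDR cells bearing a silenced CMV-driven GFP reporter were exposed to compound for 30 h at 37 C. After PBS washes, GFP-positive cells (20-120 um objects) counted by laser-scanning microplate cytometry.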
Vif-A3F inh = qHTS for Inhibitors of Vif-A3F Interactions: qHTS | HeLa A3F-eYFP + Vif (tagged APOBEC3F with the HIV-1 protein that degrades it), YFP fluorescence increase | Potency, µM (titrated, usually from 46.1 µM), without a hit: at the top dose activity, negative = active | 390,000 compounds, 0.2% hits | AID 602313, 2012; also: potency is read from the fitted curve at half-maximal effect; % of control where 0% means no effect; nearly all actives have a fitted effect of over 65% in size
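Fluorescence increase (Ex 488/Em 500-530) after overnight compound treatment at 37 deg C flags inhibition of Vif-driven A3F-eYFP loss in stable HeLa A3F-eYFP/Vif cells seeded overnight beforehand.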
Vif-A3G inh = qHTS for Inhibitors of Vif-A3G Interactions: qHTS; DNA dC->dU-editing enzyme APOBEC-3G (Homo sapiens), Q9HC16; HeLa A3G-eYFP + Vif (tagged APOBEC3G with the HIV-1 protein that degrades it), YFP fluorescence, overnight; Potency, µM (top dose mostly 46.1 µM), for the others: at the highest dose activity, negative = active, most hits filed as inhibitors; 410,000 compounds, 0.076% hits; also: potency is read from the fitted curve at half-maximal effect; % is scaled to controls: 0 for no effect and ±100 for the full control effect; nearly all actives have a fitted effect of over 60% in size
Target sequence (Q9HC16 whole entry, looked up): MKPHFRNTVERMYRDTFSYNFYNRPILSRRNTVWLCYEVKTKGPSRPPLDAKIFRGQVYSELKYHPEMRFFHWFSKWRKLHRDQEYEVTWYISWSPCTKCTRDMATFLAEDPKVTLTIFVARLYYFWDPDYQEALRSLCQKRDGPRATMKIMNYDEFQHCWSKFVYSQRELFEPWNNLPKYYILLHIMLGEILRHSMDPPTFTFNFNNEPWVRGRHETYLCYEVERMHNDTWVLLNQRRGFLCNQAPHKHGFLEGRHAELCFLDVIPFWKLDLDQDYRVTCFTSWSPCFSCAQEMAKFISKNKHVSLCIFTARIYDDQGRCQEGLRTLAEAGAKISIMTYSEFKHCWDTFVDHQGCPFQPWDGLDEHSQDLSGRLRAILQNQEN
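HeLa cells stably expressing Vif and C-terminally eYFP-tagged A3G, seeded overnight at 37 deg C, then exposed to compound by pintool overnight at 37 deg C. Rise in yellow fluorescence (Ex 488/Em 500-530, Acumen) marks blocked Vif-driven A3G degradation.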
LDHA block = qHTS assay for inhibitors of human lactate dehydrogenase | L-lactate dehydrogenase A chain (Homo sapiens), P00338 | purified LDHA, NADH/diaphorase-resazurin fluorescence; stronger effect = lower value | activity change, % (values are at about 110 or 230 µM) | AID 1347041, 2019 | 480,000 compounds, 0.15% hits; in the data active = activity change below about -30%; inconclusive = mostly about -25% to -30%;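 also: plate controls were DMSO wells for no effect and wells without enzyme for full effect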
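Human LDH5 at 2 nM final in Tris HCl pH 7.4 with 0.06 mM NADH and 0.2 mM pyruvate, reacted 5 minutes at room temperature. Remaining NADH coupled via diaphorase/resazurin; resorufin fluorescence read at 0 and 20 minutes, normalized to enzyme-free and DMSO wells.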
Numbers without * were called inactive; i = inactive; ? = inconclusive; nt = no result given; ! = a repeat was not active. Unless noted, calls follow the shape of the dose curve; as a rule, active = well fitted curve in the direction sought with a large enough effect; inconclusive = small, poorly fitted or top-dose-only effect, or another doubt; inactive = no such curve, though single readings can be large; an effect the other way counts as inactive or inconclusive.

SMILES | Apoferritin bind | Epigenetic derep | Vif-A3F inh | Vif-A3G inh | LDHA block
CCS(=O)(=O)n1nc(-c2cccnc2)nc1NCc1ccc(F)cc1 | -9.5% | -2.8% | 8.3% | -1.4% | -4.1
Cc1nc2cc(-c3cccc(F)c3)nn2c(C)c1CCC(=O)NC1CCCCC1 | -11.5% | 0.0% | -20.4% | -4.0% | -1.0
N#Cc1cccc(NC(=O)CSc2ccc3c4c(cccc24)C(=O)c2ccccc2-3)c1 | 76.5% | 5.01µM* | 11.2µM* | 2.82µM* | -14.2
CCN(CC)c1ccc(/C=C2\SC(=O)N(C(C)C)C2=O)o1 | -15.2% | 7.08µM* | ? | ? | 22.4
Cn1cccc1/C=C1\CCC/C(=C\c2cccn2C)C1=O | ? | 12.6µM* | ? | ? | 6.6
CCOc1ccccc1Nc1nnc(-c2cc3cc(OC)ccc3oc2=O)s1 | -1.1% | 17.8µM* | 7.08µM* | -15.8% | -1.2
CCOC(=O)c1cnc(-n2nc(C)cc2C)nc1NNc1nc(C)cc(C)n1 | -1.8% | -0.3% | 0.4% | 0.6% | -18.7
C=CCn1c(NCCCOC)nc2c1c(=O)[nH]c(=O)n2C | nt | nt | nt | nt | -34.5*
Oc1[nH]c2ccccc2c1N=Nc1ccccn1 | nt | nt | 0.2% | -4.1% | 0.8
COc1ccc(CNC(=O)c2sc3nc4c(c(C(F)(F)F)c3c2N)CCC4)cc1OC | -0.8% | -1.0% | ? | 1.2% | -2.7
Cc1cc(C)c2nc(SCC(=O)NC(N)=O)cc(C)c2c1 | nt | nt | nt | nt | -34.4*
O=C(Nc1cccc(Cl)c1)Nc1nnc([C@H]2C[C@H](O)[C@@H](CO)O2)s1 | nt | nt | nt | -1.5% | -30.4*
CC(NC(=O)CN(C)S(=O)(=O)c1ccc(Br)s1)c1ccccc1 (configuration not stated) | -4.7% | nt | 10.2% | -7.0% | -0.3
COc1ccccc1NCc1ccc([N+](=O)[O-])s1 | ? | 16.2% | 8.6% | -10.4% | 0.8
Cc1ccc(-c2cc(C(=O)NCc3cnn(C)c3)c3cc(Br)ccc3n2)cc1 | ? | 8.7% | -15.8% | -2.3% | 0.1
Cc1cc(=O)c2c(O)c3c(O)cc(=O)c4c3c3c(cc(O)c1c23)C(C)(C)C=4O | nt | 15.8µM* | nt | nt | nt
Cc1occc1C(=O)N/N=C/C(Br)=C/c1ccccc1 | -19.4% | 22.4µM* | ? | -13.5% | -1.4
C=CCc1cccc2cc(-c3nc4ccc(C)cc4[nH]3)c(=O)oc12 | 106.9% | 3.98µM* | nt | -3.3% | -7.7
CN1CC[n+]2cnc3ccccc3c21 | 4.6% | -2.2% | 1.1% | -2.0% | -33.2*
CCOc1ccc(N2C(=O)S/C(=C\c3cccn3C)C2=O)cc1 | -8.4% | -0.8% | ? | -12.7% | -1.7
Cc1ccc(/C=C2\CCC3=C2OC(N)=C(C#N)C3c2ccc(C)cc2)cc1 (configuration not stated) | ? | 11.2µM* | ? | ? | 7.5
CCCn1nc(C)cc1CN(C)c1ccc(NC(=O)c2cccc(Cl)c2)cc1C(=O)O | nt | nt | nt | nt | 7.4
N#Cc1ccsc1NC(=O)CN1CCN(Cc2ccccc2)CC1 | 0.4% | 1.1% | 1.6% | 1.7% | -2.9
O=C(CC1C(=O)NCCN1Cc1cccc(F)c1F)NCCCC1CCCC1 (configuration not stated) | 31.6µM* | nt | 1.3% | -5.7% | 1.5
O=C1N=C(N2CCOCC2)S/C1=C/c1ccc(-c2ccccc2Cl)o1 | -5.0% | -0.9% | 4.8% | 2.2% | -9.4
SMILES | Apoferritin bind | Epigenetic derep | Vif-A3F inh | Vif-A3G inh | LDHA block
O=[N+]([O-])c1ccc(N2CCN(S(=O)(=O)c3ccc(Cl)cc3)CC2)cc1NCc1cccnc1 | -10.3% | -0.9% | -1.5% | -5.9% | -2.5
O=C1/C(=C/c2ccccc2)CSc2sccc21 | 14.1µM* | -6.0% | -7.0% | -2.1% | -1.1
O=c1[nH]c2ccccc2n2c(C(F)(F)F)nnc12 | -1.1% | nt | 10µM* | -26.1% | -8.4
Cc1cccc(CN2CCN(Cc3ccco3)CC2)c1 | -9.8% | nt | -19.4% | 0.4% | -31.7*
Cc1cc(N2CCN(c3ccc(C(F)(F)F)cc3[N+](=O)[O-])CC2)c2ccccc2n1 | -22.9% | nt | -25.7% | 6.1% | 2.0
CC(CN1CCCCC1)OC(=O)c1ccc2c(c1)OCCO2 (configuration not stated) | -3.0% | nt | -18.4% | -2.7% | -4.0
CCCCOc1ccc(CNC(=O)c2cnc3sc(N4CCOCC4)nn3c2=O)cc1 | 4.47µM* | 0.0% | -15.5% | -3.9% | 0.2
CSc1ccc(CN2CCC(N3CC(C)OC(C)C3)CC2)cc1 (configuration not stated) | -5.1% | nt | 1.3% | 0.7% | -23.9
COc1ccc2nc3ccccc3nc2c1NC(=O)c1ccc(Cl)cc1 | -10.1% | ? | 11.2µM* | -11.3% | 11.2
O=C(Cn1cc(COc2ccc3ccccc3c2)nn1)NS(=O)(=O)c1cccc(OC(F)F)c1 | nt | nt | nt | -1.3% | -2.7
O=C(/C=C/c1ccccc1Cl)Nc1ccc2c(c1)C(=O)NC2=O | -7.3% | -0.1% | 2.9% | -0.7% | -46.3*
Cc1cc(NC(=O)COC(=O)c2c(Cl)cccc2Cl)no1 | nt | nt | -7.0% | -11.0% | -0.3
Cc1cc([N+](=O)[O-])ccc1NCc1ccc2ccccc2c1 | ? | 0.9% | -4.5% | 0.4% | 0.7
Cc1ccc(C)c(NC(=O)N2CC=C(c3c[nH]c4ccccc34)CC2)c1 | 4.4% | ? | 25.1µM* | ? | -1.8
COc1ccc(-c2nc(CS(=O)(=O)CC(=O)NCc3cccnc3)c(C)o2)cc1 | nt | nt | nt | nt | 2.1
O=C(Cc1ccc(F)cc1)c1ccc(O)cc1O | ? | -0.3% | -21.1% | 0.2% | -2.8
Cc1ccc(S(=O)(=O)Nc2nc3ccccc3nc2Nc2cccc(Cl)c2)cc1 | nt | nt | nt | nt | 9.8
O=c1c[n+]([O-])c2ccccc2n1OCc1c(F)cccc1F | -4.5% | 12.6µM* | -0.6% | ? | -4.9
CC(=O)Nc1ccc(S(=O)(=O)Nc2nc3ccccc3nc2Nc2ccc(N)cc2)cc1 | 0.2% | 1.1% | 12.6µM* | -6.8% | -0.5
Cc1ccc(CN2CCNC(=O)C2CC(=O)NC2CCCCCC2)cc1 (configuration not stated) | ? | nt | -3.5% | 3.1% | 0.9
COc1ccc(NC(=O)C2CC2)cc1S(=O)(=O)N1CCOCC1 | nt | nt | 4.5% | 5.5% | -1.8
COCCNCCCOc1ccc(C(C)(C)c2ccccc2)cc1 | ? | 0.0% | 0.7% | -0.4% | -33.0*
CCOc1ccc(NC(=O)c2cc(=O)c3ccc(C)c(C)c3o2)cc1 | -8.0% | 20µM* | ? | -6.7% | -0.1
Nn1c(SCC(=O)Nc2cccc(F)c2)nnc1C1CCCCC1 | 8.91µM* | 0.0% | 1.2% | 0.1% | -3.2
O=C(COC(=O)Cn1cnc2ccccc2c1=O)Nc1ccc(Cl)c(C(F)(F)F)c1 | 25.1µM* | 1.1% | 2.8% | -5.8% | -4.1
